# Assay results taken from PubChem BioAssay (NCI).
# The panel holds about 83,000 compounds, 20% with a hit somewhere; the sample as a whole holds those more often.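 Treatment: one concentration, 48 hours, 96-well format. Scoring: percent growth, with anything below 10 considered active.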 Unmarked numbers belong to inactive results. Active and inactive are the calls of the source.
# Tested on: SK-MEL-5 melanoma
# Test: NCI-60 one-dose screen, 48 h (100 = growth as untreated, 0 = no growth, -100 = all killed)
# Details: 10 µM unless noted
row,Structure (SMILES),growth
1,Fc1ccc(-c2cc3nc(C(Cl)Cl)nc(-c4ccccc4)n3n2)cc1,75.2%
2,O=C(c1ccc(Cl)cc1)C1[C@H](c2ccc(Cl)cc2)[C@@H](c2ccccc2)NC12C(=O)Nc1ccc(Br)cc12 (stereo partly specified),54.8%
3,COc1ccccc1C(=O)CSc1nc(Nc2ccc(S(N)(=O)=O)cc2)c2ccccc2n1,91.7%
4,CC(C)(C)Nc1nc2c(OCCc3ccccc3)cccn2c1-c1ccccc1Cl,-92.5% (active)
5,CNC(=O)c1cc(-c2ccc(NC(=O)Nc3ccc(N4CCOCC4)c(C(F)(F)F)c3)cc2)nc2cccnc12,67.2%
6,CS(=O)(=O)c1ccc(-n2cc(/C=C/C(=O)c3ccc(NC(=O)CO[N+](=O)[O-])cc3)c(-c3ccc(Cl)cc3)n2)cc1,98.4%
7,Cc1[nH]nc2ncc(C#Cc3cncc(C(=O)Nc4ccc(CN5CCN(C)CC5)c(C(F)(F)F)c4)c3)cc12,40.2%
8,CCN1C(=S)N(CC)C2C1N=C(SC)N2/N=C/C=C/c1ccccc1[N+](=O)[O-] (stereo unspecified),96.2%
9,C/C(=C(/c1ccc(Cl)cc1)c1ccc(OCCN)cc1)c1ccc(C)cc1,106%
10,O=[N+]([O-])c1ccc(O)c2ncccc12,15.3%
11,Cc1cc(=O)oc2cc(OCCCOc3ccc(/C=C/C(=O)Nc4ccc(Cl)cc4)cc3)ccc12,55.9%
12,Cc1ccc(-c2nc(C(Cl)Cl)nc3cc(-c4ccccc4)nn23)cc1,67.3%
13,Nc1cc(-c2c[nH]c3ccc(F)cc23)nc2cc(-c3c[nH]c4ccc(F)cc34)nn12,92.8%
14,COc1cccc(N2CCN(c3ncnc4c3[nH]c3ccc(F)cc34)C[C@@H]2C)c1,-90.9% (active)
15,Cc1ccc(/C=C/c2nn3c(-c4ccco4)nnc3s2)cc1C,103%
16,CCN1C(=S)N(CC)C2C1NN=C1SC(c3ccccc3)=CC(=O)N12 (stereo unspecified),99.7%
17,CC(C)NC(=O)c1cc(-c2ccc(NC(=O)Nc3ccc(N4CCOCC4)c(C(F)(F)F)c3)cc2)nc2cccnc12,78.7%
18,Cn1cc(-c2cc(N)n3nc(-c4cn(C)c5ccc(Cl)cc45)cc3n2)c2cc(Cl)ccc21,104%
19,NS(=O)(=O)c1cccc(Nc2nc(SCC(=O)c3ccc(Cl)cc3)nc3ccccc23)c1,73.5%

row,Structure (SMILES),growth
1,Cc1sc2c(c1C)c(=O)nc1c(-c3nc(-c4ccc(F)cc4)no3)n[nH]n12,107%
2,CN1C(=O)N(c2ccccc2)C2N=C(N/N=C/c3ccccc3)SC21 (stereo unspecified),5.76% (active)
3,O=C1C2=C(C(=O)c3c(O)cccc31)C(c1ccco1)c1sc(=O)[nH]c1S2 (stereo unspecified),-93.4% (active)
4,N[C@@H](Cc1cn(-c2c3ccccc3nc3ccccc23)nn1)C(=O)O,101%
5,Cc1sc2nc(NCc3ccccc3Cl)[nH]c(=O)c2c1C,72.9%
6,COc1ccccc1/C=C/C=N/NC1=NC2C(S1)N(C)C(=O)N2C (stereo unspecified),33.8%
7,CC(=O)Nc1cc(F)cc(-c2ccc3[nH]cc(-c4ccccc4)c3n2)c1,49%
8,O=C(CSc1nc2sc3c(c2c(=O)n1-c1ccc(Cl)cc1)CCCC3)N/N=C/c1ccc(F)cc1,103%
9,Cc1ccccc1NC(=O)/C=C/c1ccc(OCCOc2ccc3c(C)cc(=O)oc3c2)cc1,92.6%
10,CCN(CC)c1ccc(C=O)c(OCc2cn(CC(=O)Nc3ccc(Cl)cc3)nn2)c1,92.7%
11,CC(C)(C)OC(=O)N1C(=O)c2c(c3c4ccccc4[nH]c3c3ccc4ccccc4c23)C1=O,60.4%
12,O=C(CSc1nc2sc3c(c2c(=O)n1-c1ccc(Cl)cc1)CCCC3)NNC(=O)Nc1cccc(C(F)(F)F)c1,35.4%
13,CC(=O)Oc1ccccc1C(=O)Nc1cc(C(C)C)ccc1C,-31.9% (active)
14,N#Cc1c(-c2ccc(Cl)cc2)nc(SCc2ccc(F)cc2)nc1N1CCNCC1,62.5%
15,COc1ccc(NC(=O)c2sc3nc(-c4cnccn4)cc(-c4cccs4)c3c2N)cc1,59.4%
16,CNC(=O)c1cc(-c2ccc(NC(=O)Nc3ccc(N4CCN(C)CC4)c(C(F)(F)F)c3)cc2)nc2cccnc12,-96.6% (active)
17,O=C(CSc1nccc(=O)[nH]1)Nc1ccc(-c2nc3ccccc3[nH]2)cc1,99.7%
18,O=C1c2c(c3c4cccnc4[nH]c3c3ccc4ccccc4c23)C(=O)N1CCO,81.4%
19,CN1CCN(Cc2ccc(NC(=O)c3cncc(C#Cc4cnc5ccc(N6CCSCC6)nn45)c3)cc2C(F)(F)F)CC1,7.81% (active)

# Tested on: UACC-62 melanoma
# Test: as above
# Details: 10 µM unless noted
row,Structure (SMILES),growth
1,Fc1ccc(-c2cc3nc(C(Cl)Cl)nc(-c4ccccc4)n3n2)cc1,36.2%
2,O=C(c1ccc(Cl)cc1)C1[C@H](c2ccc(Cl)cc2)[C@@H](c2ccccc2)NC12C(=O)Nc1ccc(Br)cc12 (stereo partly specified),37.4%
3,COc1ccccc1C(=O)CSc1nc(Nc2ccc(S(N)(=O)=O)cc2)c2ccccc2n1,88.6%
4,CC(C)(C)Nc1nc2c(OCCc3ccccc3)cccn2c1-c1ccccc1Cl,-42.1% (active)
5,CNC(=O)c1cc(-c2ccc(NC(=O)Nc3ccc(N4CCOCC4)c(C(F)(F)F)c3)cc2)nc2cccnc12,64.3%
6,CS(=O)(=O)c1ccc(-n2cc(/C=C/C(=O)c3ccc(NC(=O)CO[N+](=O)[O-])cc3)c(-c3ccc(Cl)cc3)n2)cc1,83.3%
7,Cc1[nH]nc2ncc(C#Cc3cncc(C(=O)Nc4ccc(CN5CCN(C)CC5)c(C(F)(F)F)c4)c3)cc12,-15.8% (active)
8,CCN1C(=S)N(CC)C2C1N=C(SC)N2/N=C/C=C/c1ccccc1[N+](=O)[O-] (stereo unspecified),85.1%
9,C/C(=C(/c1ccc(Cl)cc1)c1ccc(OCCN)cc1)c1ccc(C)cc1,88.6%
10,O=[N+]([O-])c1ccc(O)c2ncccc12,10.5%
11,Cc1cc(=O)oc2cc(OCCCOc3ccc(/C=C/C(=O)Nc4ccc(Cl)cc4)cc3)ccc12,75.7%
12,Cc1ccc(-c2nc(C(Cl)Cl)nc3cc(-c4ccccc4)nn23)cc1,55.7%
13,Nc1cc(-c2c[nH]c3ccc(F)cc23)nc2cc(-c3c[nH]c4ccc(F)cc34)nn12,104%
14,COc1cccc(N2CCN(c3ncnc4c3[nH]c3ccc(F)cc34)C[C@@H]2C)c1,-70.8% (active)
15,Cc1ccc(/C=C/c2nn3c(-c4ccco4)nnc3s2)cc1C,94.8%
16,CCN1C(=S)N(CC)C2C1NN=C1SC(c3ccccc3)=CC(=O)N12 (stereo unspecified),92.6%
17,CC(C)NC(=O)c1cc(-c2ccc(NC(=O)Nc3ccc(N4CCOCC4)c(C(F)(F)F)c3)cc2)nc2cccnc12,75.3%
18,Cn1cc(-c2cc(N)n3nc(-c4cn(C)c5ccc(Cl)cc45)cc3n2)c2cc(Cl)ccc21,93.9%
19,NS(=O)(=O)c1cccc(Nc2nc(SCC(=O)c3ccc(Cl)cc3)nc3ccccc23)c1,62.6%

row,Structure (SMILES),growth
1,Cc1sc2c(c1C)c(=O)nc1c(-c3nc(-c4ccc(F)cc4)no3)n[nH]n12,97.8%
2,CN1C(=O)N(c2ccccc2)C2N=C(N/N=C/c3ccccc3)SC21 (stereo unspecified),44.4%
3,O=C1C2=C(C(=O)c3c(O)cccc31)C(c1ccco1)c1sc(=O)[nH]c1S2 (stereo unspecified),-74.9% (active)
4,N[C@@H](Cc1cn(-c2c3ccccc3nc3ccccc23)nn1)C(=O)O,93.5%
5,Cc1sc2nc(NCc3ccccc3Cl)[nH]c(=O)c2c1C,75.8%
6,COc1ccccc1/C=C/C=N/NC1=NC2C(S1)N(C)C(=O)N2C (stereo unspecified),46.7%
7,CC(=O)Nc1cc(F)cc(-c2ccc3[nH]cc(-c4ccccc4)c3n2)c1,-1.28% (active)
8,O=C(CSc1nc2sc3c(c2c(=O)n1-c1ccc(Cl)cc1)CCCC3)N/N=C/c1ccc(F)cc1,97%
9,Cc1ccccc1NC(=O)/C=C/c1ccc(OCCOc2ccc3c(C)cc(=O)oc3c2)cc1,91.6%
10,CCN(CC)c1ccc(C=O)c(OCc2cn(CC(=O)Nc3ccc(Cl)cc3)nn2)c1,58%
11,CC(C)(C)OC(=O)N1C(=O)c2c(c3c4ccccc4[nH]c3c3ccc4ccccc4c23)C1=O,60.3%
12,O=C(CSc1nc2sc3c(c2c(=O)n1-c1ccc(Cl)cc1)CCCC3)NNC(=O)Nc1cccc(C(F)(F)F)c1,17.3%
13,CC(=O)Oc1ccccc1C(=O)Nc1cc(C(C)C)ccc1C,16.9%
14,N#Cc1c(-c2ccc(Cl)cc2)nc(SCc2ccc(F)cc2)nc1N1CCNCC1,95%
15,COc1ccc(NC(=O)c2sc3nc(-c4cnccn4)cc(-c4cccs4)c3c2N)cc1,32.7%
16,CNC(=O)c1cc(-c2ccc(NC(=O)Nc3ccc(N4CCN(C)CC4)c(C(F)(F)F)c3)cc2)nc2cccnc12,-83.8% (active)
17,O=C(CSc1nccc(=O)[nH]1)Nc1ccc(-c2nc3ccccc3[nH]2)cc1,99.7%
18,O=C1c2c(c3c4cccnc4[nH]c3c3ccc4ccccc4c23)C(=O)N1CCO,46.5%
19,CN1CCN(Cc2ccc(NC(=O)c3cncc(C#Cc4cnc5ccc(N6CCSCC6)nn45)c3)cc2C(F)(F)F)CC1,-30.5% (active)
